Among the test systems are HCT-15 colon; HT29 colon; SNB-75 CNS; SNB-19 CNS; U251 CNS; PC-3 prostate; SK-MEL-5 melanoma; UACC-62 melanoma; LOX IMVI melanoma; SK-MEL-28 melanoma; SK-MEL-2 melanoma; EKVX NSCLC; SN12C renal; UO-31 renal; TK-10 renal; ACHN renal; CAKI-1 renal; A498 renal; CCRF-CEM leukemia; MOLT-4 leukemia.
What all share (assay): NCI-60 one-dose screen, 48 h (100 = growth as untreated, 0 = no growth, -100 = all killed)
Common to all, as to conditions: 10 µM unless noted

Each structure is given as a SMILES string. Compounds without any hit were thinned out: in the full panel of roughly 83,000, 20% have a hit.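 Single-concentration screen, 48 h exposure, 96-well plates. Endpoint: percent growth. Below 10 = active.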 Unmarked numbers belong to inactive results. Activity calls are given as the source filed them.

On to `NC(N)=Nc1ccc(Oc2cccc(Nc3ccc(Br)c(C(F)(F)F)c3)c2)cn1`, for which the growth in the assay on HCT-15 colon is -68.3% (active); in the assay on HT29 colon it was -48.5% (active); in the assay on SNB-75 CNS, 9.31% (active); in the assay with SNB-19 CNS, -83.5% (active); in the assay on U251 CNS, -79.6% (active); in the assay on PC-3 prostate it was -92% (active). For the same compound, the growth is 16.9% with SK-MEL-5 melanoma; -76.9% (active) in the assay on UACC-62 melanoma; -87.6% (active) in the assay with LOX IMVI melanoma; -32.1% (active) in the assay with SK-MEL-28 melanoma; -45.1% (active) in the assay with SK-MEL-2 melanoma; -68.8% (active) in the assay on EKVX NSCLC. Besides, the growth was -87.7% (active) in the assay on SN12C renal; 38.6% in the assay with UO-31 renal; 7.85% (active) in the assay with TK-10 renal; 1.96% (active) in the assay with ACHN renal; -5.28% (active) with CAKI-1 renal; -25.1% (active) in the assay on A498 renal. Further, the growth in the assay on CCRF-CEM leukemia is 0.633% (active); with MOLT-4 leukemia, -35.6% (active).
Regarding `C/C(=N\O)[C@H]1C[C@]23CC[C@]4(C)[C@H](CC[C@@H]5[C@@]6(C)CC/C(=N/O)C(C)(C)[C@@H]6CC[C@]54C)[C@H]2[C@H](C)C1(C)OC3`, the growth with HCT-15 colon is 105%; with HT29 colon it was 113%; with SNB-75 CNS, 72%; with SNB-19 CNS, 97.7%; in the assay on U251 CNS, 110%; in the assay on PC-3 prostate, 94.8%. Also, the growth is 100% with SK-MEL-5 melanoma; 89.7% with UACC-62 melanoma; 98.2% in the assay on LOX IMVI melanoma; 110% in the assay on SK-MEL-28 melanoma; 110% in the assay on SK-MEL-2 melanoma; 70.9% in the assay with EKVX NSCLC. Moreover, the growth was 91.5% in the assay on SN12C renal; 67% in the assay on UO-31 renal; 73.7% in the assay with TK-10 renal; 104% with ACHN renal; 65.2% with CAKI-1 renal; 72% in the assay with A498 renal. Also, the growth in the assay with CCRF-CEM leukemia is 101%; in the assay with MOLT-4 leukemia it was 98.7%.
With `C=CCOc1cccc(/C=C2\SC(=S)N(C3CC(=O)N(c4ccc(Br)cc4)C3=O)C2=O)c1` (stereo not given), the growth in the assay on HCT-15 colon was 97.5%; in the assay with HT29 colon, 115%; in the assay with SNB-75 CNS, 120%; with SNB-19 CNS, 96.5%; in the assay on U251 CNS it was 96.6%; in the assay with PC-3 prostate it was 93.1%. For the same compound, the growth in the assay with SK-MEL-5 melanoma was 101%; with UACC-62 melanoma it was 86.8%; in the assay on LOX IMVI melanoma, 93.1%; with SK-MEL-28 melanoma, 96.6%; in the assay on SK-MEL-2 melanoma it was 117%; in the assay on EKVX NSCLC it was 105%. For the same compound, the growth in the assay with SN12C renal was 92.8%; in the assay on UO-31 renal, 89.6%; with TK-10 renal it was 126%; in the assay on ACHN renal it was 94.8%; in the assay with CAKI-1 renal, 104%; in the assay with A498 renal, 105%. Moreover, the figures for the growth with CCRF-CEM leukemia and in the assay with MOLT-4 leukemia were 96.7% and 105%, respectively.
Take `CC(C)(C)c1ccc(-c2nnc(-c3nc4ccccc4nc3Cl)o2)cc1`: the growth is 81.9% with HCT-15 colon; 116% in the assay on HT29 colon; 96.4% in the assay on SNB-75 CNS; 95.8% in the assay on SNB-19 CNS; 98.2% in the assay with U251 CNS; 92.4% with PC-3 prostate. Also, the growth in the assay with SK-MEL-5 melanoma was 98.1%; with UACC-62 melanoma, 72.7%; in the assay with LOX IMVI melanoma, 90%; in the assay with SK-MEL-28 melanoma, 68.4%; in the assay with SK-MEL-2 melanoma it was 63.8%; with EKVX NSCLC it was 99.2%. Further, the growth in the assay with SN12C renal is 86.2%; in the assay with UO-31 renal, 79.4%; in the assay with TK-10 renal, 107%; with ACHN renal, 102%; with CAKI-1 renal, 89.2%; with A498 renal, 89.4%. The values for the growth with CCRF-CEM leukemia and in the assay on MOLT-4 leukemia were 103% and 101%, respectively.
Regarding `N/C(=N\C(N)=N\c1nc2ccccc2s1)c1ccncc1Cl`, the growth with HCT-15 colon was 33%; with HT29 colon, 18.8%; in the assay with SNB-75 CNS it was 7.82% (active); in the assay with SNB-19 CNS it was 38.2%; in the assay with U251 CNS, 31.8%; in the assay with PC-3 prostate, 29.5%. Further, the growth with SK-MEL-5 melanoma was 39.2%; in the assay on UACC-62 melanoma, 28%; in the assay on LOX IMVI melanoma, 41.3%; in the assay with SK-MEL-28 melanoma, 58.3%; with SK-MEL-2 melanoma, 35.3%; in the assay on EKVX NSCLC, 52.7%. Further, the growth in the assay with SN12C renal was 35.8%; in the assay on UO-31 renal, 34.6%; in the assay with TK-10 renal, 129%; with ACHN renal it was 37.7%; with CAKI-1 renal, 37.5%; with A498 renal it was 65.3%. In addition, the growth is 10.7% in the assay on CCRF-CEM leukemia and 23.9% in the assay on MOLT-4 leukemia.
With `COc1cc2oc(-c3cccc(C(=O)N[C@@H](CC(C)C)C(=O)OC(C)(C)C)c3)cc(=O)c2c(OC)c1OC`, the growth in the assay with HCT-15 colon is 36.9%; in the assay with HT29 colon it was 83.7%; in the assay on SNB-75 CNS, 80.9%; in the assay on SNB-19 CNS, 78.3%; in the assay on U251 CNS, 76.1%; in the assay with PC-3 prostate, 58.4%. The growth in the assay with SK-MEL-5 melanoma is 74.1%; in the assay on UACC-62 melanoma, 51.6%; in the assay with LOX IMVI melanoma, 46.5%; in the assay on SK-MEL-28 melanoma, 95.9%; in the assay on SK-MEL-2 melanoma, 81.6%; with EKVX NSCLC, 89.7%. Besides, the growth was 57% with SN12C renal; 39.6% in the assay on UO-31 renal; 95% in the assay with TK-10 renal; 69.7% with ACHN renal; 53.6% in the assay with CAKI-1 renal; 96.7% in the assay on A498 renal. Moreover, the growth in the assay on CCRF-CEM leukemia is 40.2%; with MOLT-4 leukemia it was 62.1%.

For the origin of these results see PubChem BioAssay (NCI).
